# Measured values published in article PMC7862700, “An all-to-all approach to the identification of sequence-specific readers for epigenetic DNA modifications on cytosine”.
# Experiments:
# Assay in all cases: DAPPL (digital affinity profiling via proximity ligation, sequencing); 10 mM Tris-HCl pH 7.5, 50 mM NaCl, 1 mM DTT, 4% glycerol, room temperature, 30 min; GST-TFs on glutathione beads, 16-mer random dsDNA library, 0.1% formaldehyde crosslink after washing; high values mean tight binding
# FLI1 = target: T1, FLI1 (Homo sapiens, UniProt Q01543 1-452); settings: protein: recombinant; tags: N-terminal GST; dsDNA, one strand shown
# T1 sequence: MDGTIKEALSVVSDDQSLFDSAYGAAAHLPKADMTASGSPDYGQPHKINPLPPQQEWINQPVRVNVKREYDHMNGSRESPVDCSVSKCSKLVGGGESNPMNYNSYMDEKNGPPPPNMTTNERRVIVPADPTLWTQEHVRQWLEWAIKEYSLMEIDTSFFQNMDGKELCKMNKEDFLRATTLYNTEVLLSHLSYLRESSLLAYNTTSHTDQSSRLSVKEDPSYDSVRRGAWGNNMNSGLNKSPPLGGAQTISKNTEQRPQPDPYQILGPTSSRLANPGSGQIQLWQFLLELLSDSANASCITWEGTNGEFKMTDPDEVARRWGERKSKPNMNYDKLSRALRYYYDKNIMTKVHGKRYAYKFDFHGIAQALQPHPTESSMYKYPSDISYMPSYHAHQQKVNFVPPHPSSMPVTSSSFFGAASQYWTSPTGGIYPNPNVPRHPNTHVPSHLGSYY
# How it was run: (§1)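 Each value of binding signal is a hexamer's read frequency for a factor divided by the same hexamer's frequency in the tag-only sample. Barcoded, bead-captured GST fusions of human transcription factors made in yeast were pooled with that sample and incubated with 200 nmole of a random double-stranded 16-mer DNA library in Tris/NaCl/DTT/glycerol buffer at room temperature for 30 min. Washing, 0.1% formaldehyde crosslinking, proximity ligation, PCR and Illumina NextSeq500 sequencing followed.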
# ELK1 = target: T2, ELK1 (Homo sapiens, UniProt P19419 1-428); settings: protein: recombinant; tags: N-terminal GST; dsDNA, one strand shown
# T2 sequence: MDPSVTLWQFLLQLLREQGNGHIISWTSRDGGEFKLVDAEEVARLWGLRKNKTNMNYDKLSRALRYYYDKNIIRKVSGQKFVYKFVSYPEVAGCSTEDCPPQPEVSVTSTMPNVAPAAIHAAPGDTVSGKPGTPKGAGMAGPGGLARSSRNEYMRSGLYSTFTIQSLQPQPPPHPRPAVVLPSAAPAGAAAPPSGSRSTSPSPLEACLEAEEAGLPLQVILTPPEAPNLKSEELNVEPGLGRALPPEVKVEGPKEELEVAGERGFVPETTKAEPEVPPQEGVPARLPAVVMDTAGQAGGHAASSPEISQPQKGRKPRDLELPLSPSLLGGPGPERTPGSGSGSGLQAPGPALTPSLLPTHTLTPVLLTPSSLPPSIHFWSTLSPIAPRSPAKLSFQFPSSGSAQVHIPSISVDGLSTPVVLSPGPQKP
# How it was run: as §1
# GABPA = target: T3, GABPA (Homo sapiens, UniProt Q06546 1-454); settings: protein: recombinant; tags: N-terminal GST; dsDNA, one strand shown
# T3 sequence: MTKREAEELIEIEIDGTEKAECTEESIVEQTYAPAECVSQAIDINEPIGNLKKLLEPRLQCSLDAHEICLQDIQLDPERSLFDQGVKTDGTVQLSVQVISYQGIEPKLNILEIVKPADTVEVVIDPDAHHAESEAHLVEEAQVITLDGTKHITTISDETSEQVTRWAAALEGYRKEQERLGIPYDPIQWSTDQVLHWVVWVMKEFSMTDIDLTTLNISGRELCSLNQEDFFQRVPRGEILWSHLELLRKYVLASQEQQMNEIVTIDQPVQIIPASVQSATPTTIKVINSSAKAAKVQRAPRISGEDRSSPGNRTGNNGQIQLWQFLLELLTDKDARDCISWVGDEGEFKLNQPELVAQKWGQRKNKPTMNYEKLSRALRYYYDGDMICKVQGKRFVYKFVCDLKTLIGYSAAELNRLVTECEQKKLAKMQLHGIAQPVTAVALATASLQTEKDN
# How it was run: as §1
# ERG = target: T4, ERG (Homo sapiens, UniProt P11308 1-479); settings: protein: recombinant; tags: N-terminal GST; dsDNA, one strand shown
# T4 sequence: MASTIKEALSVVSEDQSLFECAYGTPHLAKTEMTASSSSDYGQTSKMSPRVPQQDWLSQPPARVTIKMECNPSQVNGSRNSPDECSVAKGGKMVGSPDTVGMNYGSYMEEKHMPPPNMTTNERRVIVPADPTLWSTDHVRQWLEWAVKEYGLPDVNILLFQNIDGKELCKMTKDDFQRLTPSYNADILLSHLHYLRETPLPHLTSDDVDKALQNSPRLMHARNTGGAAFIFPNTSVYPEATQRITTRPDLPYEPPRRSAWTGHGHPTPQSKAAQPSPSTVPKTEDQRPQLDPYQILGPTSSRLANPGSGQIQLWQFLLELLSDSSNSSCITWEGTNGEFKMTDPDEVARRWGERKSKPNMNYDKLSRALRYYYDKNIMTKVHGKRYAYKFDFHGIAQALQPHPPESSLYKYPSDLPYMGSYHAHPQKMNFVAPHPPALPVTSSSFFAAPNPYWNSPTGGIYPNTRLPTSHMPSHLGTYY
# How it was run: as §1
# ELF1 = ELF1 (Homo sapiens, UniProt P32519 1-619); settings: protein: recombinant; tags: N-terminal GST; dsDNA, one strand shown
# ELF1, sequence (P32519 whole entry): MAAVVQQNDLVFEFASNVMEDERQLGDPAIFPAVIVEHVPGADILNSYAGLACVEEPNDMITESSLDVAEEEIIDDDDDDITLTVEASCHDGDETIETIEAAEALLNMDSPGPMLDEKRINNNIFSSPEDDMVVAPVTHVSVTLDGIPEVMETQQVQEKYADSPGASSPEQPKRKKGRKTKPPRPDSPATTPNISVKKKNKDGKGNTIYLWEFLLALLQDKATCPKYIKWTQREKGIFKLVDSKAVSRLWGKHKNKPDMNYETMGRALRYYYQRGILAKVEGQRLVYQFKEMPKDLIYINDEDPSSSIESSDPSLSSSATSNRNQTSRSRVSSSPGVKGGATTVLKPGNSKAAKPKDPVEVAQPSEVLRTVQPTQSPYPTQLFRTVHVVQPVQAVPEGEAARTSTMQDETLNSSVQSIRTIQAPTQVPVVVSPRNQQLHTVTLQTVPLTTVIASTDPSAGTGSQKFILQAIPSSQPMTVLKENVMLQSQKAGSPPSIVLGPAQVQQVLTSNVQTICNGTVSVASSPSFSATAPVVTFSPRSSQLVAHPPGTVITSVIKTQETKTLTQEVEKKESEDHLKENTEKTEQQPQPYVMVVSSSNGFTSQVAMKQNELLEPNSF
# How it was run: as §1
# EHF = target: T5, EHF (Homo sapiens, UniProt Q9NZC4 1-300); settings: protein: recombinant; tags: N-terminal GST; dsDNA, one strand shown
# T5 sequence: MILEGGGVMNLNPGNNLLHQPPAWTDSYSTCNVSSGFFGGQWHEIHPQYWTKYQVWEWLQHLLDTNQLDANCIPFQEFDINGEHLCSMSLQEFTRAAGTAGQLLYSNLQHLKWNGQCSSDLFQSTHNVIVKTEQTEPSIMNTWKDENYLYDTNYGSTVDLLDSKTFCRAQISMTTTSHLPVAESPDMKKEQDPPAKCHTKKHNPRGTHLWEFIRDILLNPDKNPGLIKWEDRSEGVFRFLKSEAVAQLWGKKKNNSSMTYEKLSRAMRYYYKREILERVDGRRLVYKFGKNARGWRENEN
# How it was run: as §1
# SPI1 = SPI1 (Homo sapiens, UniProt P17947 1-270); settings: protein: recombinant; tags: N-terminal GST; dsDNA, one strand shown
# How it was run: as §1
# SPIB = SPIB (Homo sapiens, UniProt Q01892 1-262); settings: protein: recombinant; tags: N-terminal GST; dsDNA, one strand shown
# SPIB, sequence (Q01892 whole entry): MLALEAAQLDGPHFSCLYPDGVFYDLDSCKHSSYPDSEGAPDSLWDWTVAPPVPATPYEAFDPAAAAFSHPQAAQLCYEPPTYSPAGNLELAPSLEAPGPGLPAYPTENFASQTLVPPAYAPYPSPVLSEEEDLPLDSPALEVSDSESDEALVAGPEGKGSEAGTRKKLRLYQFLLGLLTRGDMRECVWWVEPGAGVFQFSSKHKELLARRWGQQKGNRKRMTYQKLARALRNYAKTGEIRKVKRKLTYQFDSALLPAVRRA
# How it was run: as §1
# ELK3 = target: T6, ELK3 (Homo sapiens, UniProt P41970 1-407); settings: protein: recombinant; tags: N-terminal GST; dsDNA, one strand shown
# T6 sequence: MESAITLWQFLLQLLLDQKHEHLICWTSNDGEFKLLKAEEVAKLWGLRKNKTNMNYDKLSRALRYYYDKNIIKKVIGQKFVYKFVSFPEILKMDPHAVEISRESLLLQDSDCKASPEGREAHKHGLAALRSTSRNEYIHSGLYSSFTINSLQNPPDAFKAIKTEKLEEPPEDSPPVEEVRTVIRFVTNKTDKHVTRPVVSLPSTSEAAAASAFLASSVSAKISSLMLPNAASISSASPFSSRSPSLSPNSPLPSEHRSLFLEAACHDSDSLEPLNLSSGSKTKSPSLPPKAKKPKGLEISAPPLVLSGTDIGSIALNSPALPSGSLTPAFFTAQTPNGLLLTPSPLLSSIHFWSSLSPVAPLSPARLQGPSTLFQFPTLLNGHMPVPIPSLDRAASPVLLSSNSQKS
# How it was run: as §1
# FEV = target: T7, FEV (Homo sapiens, UniProt Q99581 1-238); settings: protein: recombinant; tags: N-terminal GST; dsDNA, one strand shown
# T7 sequence: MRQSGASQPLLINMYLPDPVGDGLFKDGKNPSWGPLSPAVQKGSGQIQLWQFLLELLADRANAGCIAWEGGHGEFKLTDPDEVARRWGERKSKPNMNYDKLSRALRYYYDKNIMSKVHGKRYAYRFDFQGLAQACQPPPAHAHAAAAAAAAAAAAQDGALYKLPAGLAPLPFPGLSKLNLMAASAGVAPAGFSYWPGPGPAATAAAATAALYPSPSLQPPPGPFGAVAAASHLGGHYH
# How it was run: as §1
# ETV5 = ETV5 (Homo sapiens, UniProt P41161 1-510); settings: protein: recombinant; tags: N-terminal GST; dsDNA, one strand shown
# ETV5, sequence (P41161 whole entry): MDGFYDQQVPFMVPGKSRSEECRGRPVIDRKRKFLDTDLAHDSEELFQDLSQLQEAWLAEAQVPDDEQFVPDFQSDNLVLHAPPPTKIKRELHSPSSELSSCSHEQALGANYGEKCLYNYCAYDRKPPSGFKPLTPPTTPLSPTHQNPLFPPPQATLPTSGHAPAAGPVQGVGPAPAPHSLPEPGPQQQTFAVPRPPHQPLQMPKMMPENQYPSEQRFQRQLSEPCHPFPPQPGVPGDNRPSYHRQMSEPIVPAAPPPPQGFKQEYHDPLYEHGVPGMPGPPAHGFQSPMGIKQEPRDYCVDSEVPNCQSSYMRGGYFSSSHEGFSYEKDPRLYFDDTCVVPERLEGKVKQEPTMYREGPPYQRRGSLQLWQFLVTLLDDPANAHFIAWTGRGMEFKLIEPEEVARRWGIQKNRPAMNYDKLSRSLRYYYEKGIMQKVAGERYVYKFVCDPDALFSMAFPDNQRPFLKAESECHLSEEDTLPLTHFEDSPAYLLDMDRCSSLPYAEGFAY
# How it was run: as §1
# HSF1 = HSF1 (Homo sapiens, UniProt Q00613 1-529); settings: protein: recombinant; tags: N-terminal GST; chain copies: 3; dsDNA, one strand shown
# HSF1, sequence (Q00613 whole entry): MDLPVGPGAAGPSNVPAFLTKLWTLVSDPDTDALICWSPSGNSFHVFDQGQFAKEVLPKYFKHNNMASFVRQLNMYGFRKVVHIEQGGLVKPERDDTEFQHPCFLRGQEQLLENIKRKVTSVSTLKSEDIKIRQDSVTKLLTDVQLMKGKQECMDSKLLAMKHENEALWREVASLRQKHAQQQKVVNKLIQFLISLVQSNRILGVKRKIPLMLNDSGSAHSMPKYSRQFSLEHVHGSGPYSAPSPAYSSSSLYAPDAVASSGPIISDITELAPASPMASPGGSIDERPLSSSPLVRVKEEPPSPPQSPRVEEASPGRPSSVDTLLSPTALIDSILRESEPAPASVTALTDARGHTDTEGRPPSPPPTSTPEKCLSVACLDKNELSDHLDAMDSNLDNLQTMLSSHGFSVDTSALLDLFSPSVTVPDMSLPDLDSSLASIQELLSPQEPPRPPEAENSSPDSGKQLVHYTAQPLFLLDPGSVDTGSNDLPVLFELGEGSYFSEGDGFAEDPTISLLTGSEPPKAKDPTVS
# How it was run: as §1
# SPIC = target: T8, SPIC (Homo sapiens, UniProt Q8N5J4 1-248); settings: protein: recombinant; tags: N-terminal GST; dsDNA, one strand shown
# T8 sequence: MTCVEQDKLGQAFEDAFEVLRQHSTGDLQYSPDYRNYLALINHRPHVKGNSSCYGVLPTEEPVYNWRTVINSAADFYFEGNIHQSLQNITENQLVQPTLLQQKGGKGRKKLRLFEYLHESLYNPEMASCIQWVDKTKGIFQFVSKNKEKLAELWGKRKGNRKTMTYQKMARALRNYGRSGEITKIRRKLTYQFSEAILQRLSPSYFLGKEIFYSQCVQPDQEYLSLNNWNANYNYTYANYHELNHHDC
# How it was run: as §1
# ELF4 = ELF4 (Homo sapiens, UniProt Q99607 1-663); settings: protein: recombinant; tags: N-terminal GST; dsDNA, one strand shown
# ELF4, sequence (Q99607 whole entry): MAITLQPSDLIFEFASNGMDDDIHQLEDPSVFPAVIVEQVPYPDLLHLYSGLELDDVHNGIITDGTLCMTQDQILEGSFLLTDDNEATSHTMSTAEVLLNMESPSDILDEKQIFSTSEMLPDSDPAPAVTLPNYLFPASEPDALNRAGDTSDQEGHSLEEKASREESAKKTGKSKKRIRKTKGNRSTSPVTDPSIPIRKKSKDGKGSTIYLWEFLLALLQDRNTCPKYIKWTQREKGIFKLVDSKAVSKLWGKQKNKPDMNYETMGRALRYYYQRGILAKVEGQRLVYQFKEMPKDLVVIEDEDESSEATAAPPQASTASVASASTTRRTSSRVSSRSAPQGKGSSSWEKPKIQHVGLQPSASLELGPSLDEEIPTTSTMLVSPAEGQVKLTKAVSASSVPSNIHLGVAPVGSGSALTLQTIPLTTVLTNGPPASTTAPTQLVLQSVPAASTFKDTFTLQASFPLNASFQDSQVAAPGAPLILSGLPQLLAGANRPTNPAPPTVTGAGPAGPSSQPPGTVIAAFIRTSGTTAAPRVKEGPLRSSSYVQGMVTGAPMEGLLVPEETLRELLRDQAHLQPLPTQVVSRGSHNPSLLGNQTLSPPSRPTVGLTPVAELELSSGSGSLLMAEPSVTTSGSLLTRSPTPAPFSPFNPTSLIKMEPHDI
# How it was run: as §1
# ELK4 = target: T9, ELK4 (Homo sapiens, UniProt P28324-2 1-405); settings: protein: recombinant; tags: N-terminal GST; dsDNA, one strand shown
# T9 sequence: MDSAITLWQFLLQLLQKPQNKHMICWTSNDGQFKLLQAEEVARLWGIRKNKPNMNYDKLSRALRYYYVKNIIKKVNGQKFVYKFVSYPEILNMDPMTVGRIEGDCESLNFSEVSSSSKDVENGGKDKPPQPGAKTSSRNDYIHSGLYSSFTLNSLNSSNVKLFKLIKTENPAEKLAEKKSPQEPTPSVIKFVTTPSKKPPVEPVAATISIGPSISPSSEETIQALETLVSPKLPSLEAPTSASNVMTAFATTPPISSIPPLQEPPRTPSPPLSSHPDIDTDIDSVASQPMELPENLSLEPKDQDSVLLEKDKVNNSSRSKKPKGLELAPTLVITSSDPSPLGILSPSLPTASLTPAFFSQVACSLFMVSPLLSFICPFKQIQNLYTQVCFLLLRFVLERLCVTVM
# How it was run: as §1
# ETV2 = target: T10, ETV2 (Homo sapiens, UniProt O00321 1-342); settings: protein: recombinant; tags: N-terminal GST; dsDNA, one strand shown
# T10 sequence: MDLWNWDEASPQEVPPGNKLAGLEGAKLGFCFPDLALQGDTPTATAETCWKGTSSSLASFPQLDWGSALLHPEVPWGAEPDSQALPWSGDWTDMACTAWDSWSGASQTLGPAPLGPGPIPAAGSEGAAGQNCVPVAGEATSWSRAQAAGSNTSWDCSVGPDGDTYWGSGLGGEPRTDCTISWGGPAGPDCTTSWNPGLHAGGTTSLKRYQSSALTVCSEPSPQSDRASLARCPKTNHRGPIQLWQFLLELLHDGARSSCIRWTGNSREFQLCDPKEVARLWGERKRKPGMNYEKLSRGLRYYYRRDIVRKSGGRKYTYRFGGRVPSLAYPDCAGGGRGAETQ
# How it was run: as §1
# ELF3 = target: T11, ELF3 (Homo sapiens, UniProt P78545 1-371); settings: protein: recombinant; tags: N-terminal GST; dsDNA, one strand shown
# T11 sequence: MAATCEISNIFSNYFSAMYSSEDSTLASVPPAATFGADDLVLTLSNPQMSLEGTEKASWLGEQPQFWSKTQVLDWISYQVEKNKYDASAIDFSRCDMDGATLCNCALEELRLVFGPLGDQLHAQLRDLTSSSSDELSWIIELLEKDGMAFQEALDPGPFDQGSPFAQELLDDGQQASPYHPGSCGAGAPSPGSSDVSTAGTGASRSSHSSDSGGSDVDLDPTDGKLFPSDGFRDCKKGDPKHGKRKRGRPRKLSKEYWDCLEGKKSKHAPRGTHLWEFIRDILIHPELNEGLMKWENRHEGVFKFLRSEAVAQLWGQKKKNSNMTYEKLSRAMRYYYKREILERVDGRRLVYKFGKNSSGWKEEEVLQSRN
# How it was run: as §1
# CRX = CRX (Homo sapiens, UniProt O43186 1-299); settings: protein: recombinant; tags: N-terminal GST; dsDNA, one strand shown
# CRX, sequence (O43186 whole entry): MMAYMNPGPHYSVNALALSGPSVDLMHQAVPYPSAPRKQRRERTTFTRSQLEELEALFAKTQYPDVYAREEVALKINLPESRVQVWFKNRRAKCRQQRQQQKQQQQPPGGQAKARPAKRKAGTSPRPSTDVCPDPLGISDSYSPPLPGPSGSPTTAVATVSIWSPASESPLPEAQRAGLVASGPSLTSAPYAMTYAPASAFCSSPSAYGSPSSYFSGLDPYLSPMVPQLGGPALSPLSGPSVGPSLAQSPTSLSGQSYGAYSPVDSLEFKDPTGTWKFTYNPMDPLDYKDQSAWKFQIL
# How it was run: as §1
# ETV1 = ETV1 (Homo sapiens, UniProt P50549 1-477); settings: protein: recombinant; tags: N-terminal GST; dsDNA, one strand shown
# ETV1, sequence (P50549 whole entry): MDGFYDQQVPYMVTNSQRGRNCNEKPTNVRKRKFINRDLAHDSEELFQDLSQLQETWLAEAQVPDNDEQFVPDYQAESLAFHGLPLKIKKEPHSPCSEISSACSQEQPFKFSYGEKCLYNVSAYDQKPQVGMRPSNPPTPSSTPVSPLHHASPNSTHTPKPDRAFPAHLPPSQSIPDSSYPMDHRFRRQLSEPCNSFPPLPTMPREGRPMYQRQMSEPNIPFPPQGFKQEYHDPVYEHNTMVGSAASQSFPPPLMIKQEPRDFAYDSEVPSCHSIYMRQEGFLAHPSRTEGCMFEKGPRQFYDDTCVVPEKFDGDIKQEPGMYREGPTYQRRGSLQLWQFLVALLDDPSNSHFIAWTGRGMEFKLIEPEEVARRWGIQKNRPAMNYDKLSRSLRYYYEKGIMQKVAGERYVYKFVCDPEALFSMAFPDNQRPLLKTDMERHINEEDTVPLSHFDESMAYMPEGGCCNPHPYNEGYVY
# How it was run: as §1
sequence,measurement,setting,value
AATCCG,binding signal,FLI1,"1.53 fold enrichment (6-mer frequency, TF over GST control)"
same,binding signal,ELK1,"1.62 fold enrichment (6-mer frequency, TF over GST control)"
same,binding signal,GABPA,"1.44 fold enrichment (6-mer frequency, TF over GST control)"
same,binding signal,ERG,"1.84 fold enrichment (6-mer frequency, TF over GST control)"
same,binding signal,ELF1,"1.5 fold enrichment (6-mer frequency, TF over GST control)"
same,binding signal,EHF,"1.55 fold enrichment (6-mer frequency, TF over GST control)"
same,binding signal,SPI1,"1.59 fold enrichment (6-mer frequency, TF over GST control)"
same,binding signal,SPIB,"1.68 fold enrichment (6-mer frequency, TF over GST control)"
same,binding signal,ELK3,"1.5 fold enrichment (6-mer frequency, TF over GST control)"
same,binding signal,FEV,"2.44 fold enrichment (6-mer frequency, TF over GST control)"
same,binding signal,ETV5,"1.65 fold enrichment (6-mer frequency, TF over GST control)"
same,binding signal,HSF1,"2.09 fold enrichment (6-mer frequency, TF over GST control)"
same,binding signal,SPIC,"1.48 fold enrichment (6-mer frequency, TF over GST control)"
same,binding signal,ELF4,"1.46 fold enrichment (6-mer frequency, TF over GST control)"
same,binding signal,ELK4,"1.33 fold enrichment (6-mer frequency, TF over GST control)"
same,binding signal,ETV2,"1.47 fold enrichment (6-mer frequency, TF over GST control)"
same,binding signal,ELF3,"1.32 fold enrichment (6-mer frequency, TF over GST control)"
same,binding signal,CRX,"3.2 fold enrichment (6-mer frequency, TF over GST control)"
same,binding signal,ETV1,"1.43 fold enrichment (6-mer frequency, TF over GST control)"
